Data published in article PMC7862700, “An all-to-all approach to the identification of sequence-specific readers for epigenetic DNA modifications on cytosine”.

Assays:
Test in all cases: DAPPL (digital affinity profiling via proximity ligation, sequencing); 10 mM Tris-HCl pH 7.5, 50 mM NaCl, 1 mM DTT, 4% glycerol, room temperature, 30 min; GST-TFs on glutathione beads, 16-mer random dsDNA library, 0.1% formaldehyde crosslink after washing; high values mean tight binding
FLI1 = target: T1, FLI1 (Homo sapiens, UniProt Q01543 1-452); settings: protein: recombinant; tags: N-terminal GST; dsDNA, one strand shown
T1 sequence: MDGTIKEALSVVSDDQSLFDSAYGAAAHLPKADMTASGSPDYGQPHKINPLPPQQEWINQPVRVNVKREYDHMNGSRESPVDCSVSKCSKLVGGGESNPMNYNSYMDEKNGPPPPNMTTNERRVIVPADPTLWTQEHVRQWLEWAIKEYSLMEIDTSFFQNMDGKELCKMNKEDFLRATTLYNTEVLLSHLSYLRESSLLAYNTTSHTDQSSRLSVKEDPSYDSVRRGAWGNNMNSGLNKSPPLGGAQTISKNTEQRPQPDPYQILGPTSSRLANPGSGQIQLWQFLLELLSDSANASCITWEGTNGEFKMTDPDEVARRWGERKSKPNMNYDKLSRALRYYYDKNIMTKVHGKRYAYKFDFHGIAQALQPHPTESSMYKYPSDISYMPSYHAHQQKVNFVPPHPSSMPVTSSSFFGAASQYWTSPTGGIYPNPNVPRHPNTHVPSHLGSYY
Method in brief: (§1)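 Binding signal is defined as a hexamer's read frequency for one factor over its frequency for the tag-only sample. To obtain reads, GST-fused human transcription factors were expressed in yeast, captured on glutathione beads, barcoded with DNA and pooled with that sample. Pools met 200 nmole of a 16-mer random double-stranded DNA library in Tris/NaCl/DTT/glycerol buffer for 30 min at room temperature before washing, 0.1% formaldehyde crosslinking, proximity ligation (BsaI/T4 ligase, 1 h, 37 °C), PCR and Illumina NextSeq500 sequencing.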

ELK1 = target: T2, ELK1 (Homo sapiens, UniProt P19419 1-428); settings: protein: recombinant; tags: N-terminal GST; dsDNA, one strand shown
T2 sequence: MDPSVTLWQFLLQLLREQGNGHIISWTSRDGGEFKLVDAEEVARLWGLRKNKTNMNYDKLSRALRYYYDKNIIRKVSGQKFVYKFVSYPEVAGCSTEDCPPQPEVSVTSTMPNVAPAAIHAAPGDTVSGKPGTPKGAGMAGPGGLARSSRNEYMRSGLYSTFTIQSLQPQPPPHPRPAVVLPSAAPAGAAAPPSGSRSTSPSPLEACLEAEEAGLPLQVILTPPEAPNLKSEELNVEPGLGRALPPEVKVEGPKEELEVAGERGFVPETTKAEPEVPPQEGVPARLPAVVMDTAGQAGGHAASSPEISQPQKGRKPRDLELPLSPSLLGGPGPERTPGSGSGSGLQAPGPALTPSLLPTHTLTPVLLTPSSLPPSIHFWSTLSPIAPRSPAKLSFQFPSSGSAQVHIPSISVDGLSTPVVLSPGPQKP
Method in brief: as §1

GABPA = target: T3, GABPA (Homo sapiens, UniProt Q06546 1-454); settings: protein: recombinant; tags: N-terminal GST; dsDNA, one strand shown
T3 sequence: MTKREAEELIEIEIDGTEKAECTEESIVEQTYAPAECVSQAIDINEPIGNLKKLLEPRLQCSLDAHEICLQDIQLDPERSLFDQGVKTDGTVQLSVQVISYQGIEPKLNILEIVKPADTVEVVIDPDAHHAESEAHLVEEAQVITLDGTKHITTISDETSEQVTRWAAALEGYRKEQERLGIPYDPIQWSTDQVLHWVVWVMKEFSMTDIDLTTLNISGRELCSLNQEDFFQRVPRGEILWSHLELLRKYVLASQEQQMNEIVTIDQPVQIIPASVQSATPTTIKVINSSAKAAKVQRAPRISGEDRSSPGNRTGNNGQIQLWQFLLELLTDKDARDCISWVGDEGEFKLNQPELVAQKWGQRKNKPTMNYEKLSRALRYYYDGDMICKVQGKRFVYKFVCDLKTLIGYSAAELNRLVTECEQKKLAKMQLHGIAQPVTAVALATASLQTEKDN
Method in brief: as §1

ERG = target: T4, ERG (Homo sapiens, UniProt P11308 1-479); settings: protein: recombinant; tags: N-terminal GST; dsDNA, one strand shown
T4 sequence: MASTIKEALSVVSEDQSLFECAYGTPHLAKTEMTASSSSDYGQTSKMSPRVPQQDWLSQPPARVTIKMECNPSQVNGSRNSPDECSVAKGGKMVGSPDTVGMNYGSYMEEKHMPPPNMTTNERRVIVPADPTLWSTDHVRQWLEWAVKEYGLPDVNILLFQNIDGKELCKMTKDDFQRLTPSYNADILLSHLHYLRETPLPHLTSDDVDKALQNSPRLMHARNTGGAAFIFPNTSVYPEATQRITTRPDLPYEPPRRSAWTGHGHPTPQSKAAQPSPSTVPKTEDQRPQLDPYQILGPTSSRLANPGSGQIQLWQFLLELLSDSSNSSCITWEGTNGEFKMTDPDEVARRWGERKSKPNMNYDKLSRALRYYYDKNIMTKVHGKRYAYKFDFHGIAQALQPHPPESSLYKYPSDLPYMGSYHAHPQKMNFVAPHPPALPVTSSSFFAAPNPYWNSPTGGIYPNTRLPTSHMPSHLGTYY
Method in brief: as §1

ELF1 = ELF1 (Homo sapiens, UniProt P32519 1-619); settings: protein: recombinant; tags: N-terminal GST; dsDNA, one strand shown
Sequence of ELF1 (P32519 whole entry): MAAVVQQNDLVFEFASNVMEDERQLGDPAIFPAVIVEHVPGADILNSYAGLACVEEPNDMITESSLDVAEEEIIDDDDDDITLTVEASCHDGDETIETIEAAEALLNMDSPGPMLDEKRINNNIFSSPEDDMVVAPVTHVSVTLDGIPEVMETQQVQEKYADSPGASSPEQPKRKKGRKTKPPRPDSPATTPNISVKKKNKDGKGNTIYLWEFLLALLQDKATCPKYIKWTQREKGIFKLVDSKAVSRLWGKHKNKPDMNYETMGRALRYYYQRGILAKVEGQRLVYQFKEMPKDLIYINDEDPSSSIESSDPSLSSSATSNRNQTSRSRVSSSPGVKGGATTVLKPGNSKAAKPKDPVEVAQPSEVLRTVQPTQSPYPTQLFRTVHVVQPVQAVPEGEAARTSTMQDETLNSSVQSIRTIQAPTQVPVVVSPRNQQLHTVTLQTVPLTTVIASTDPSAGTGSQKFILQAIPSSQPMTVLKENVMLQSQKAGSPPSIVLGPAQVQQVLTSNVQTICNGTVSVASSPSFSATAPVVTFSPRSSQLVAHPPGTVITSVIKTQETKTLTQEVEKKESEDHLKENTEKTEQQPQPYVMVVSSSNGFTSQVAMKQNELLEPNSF
Method in brief: as §1

EHF = target: T5, EHF (Homo sapiens, UniProt Q9NZC4 1-300); settings: protein: recombinant; tags: N-terminal GST; dsDNA, one strand shown
T5 sequence: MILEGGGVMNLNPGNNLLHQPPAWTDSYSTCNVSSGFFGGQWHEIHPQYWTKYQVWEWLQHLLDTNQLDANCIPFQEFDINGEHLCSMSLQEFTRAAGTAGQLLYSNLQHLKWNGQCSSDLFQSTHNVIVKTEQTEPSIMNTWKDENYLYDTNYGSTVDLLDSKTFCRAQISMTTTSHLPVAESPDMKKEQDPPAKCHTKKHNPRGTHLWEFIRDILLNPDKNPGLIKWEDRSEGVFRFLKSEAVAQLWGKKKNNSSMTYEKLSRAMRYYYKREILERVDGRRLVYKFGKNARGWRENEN
Method in brief: as §1

SPI1 = SPI1 (Homo sapiens, UniProt P17947 1-270); settings: protein: recombinant; tags: N-terminal GST; dsDNA, one strand shown
Method in brief: as §1

SPIB = SPIB (Homo sapiens, UniProt Q01892 1-262); settings: protein: recombinant; tags: N-terminal GST; dsDNA, one strand shown
Sequence of SPIB (Q01892 whole entry): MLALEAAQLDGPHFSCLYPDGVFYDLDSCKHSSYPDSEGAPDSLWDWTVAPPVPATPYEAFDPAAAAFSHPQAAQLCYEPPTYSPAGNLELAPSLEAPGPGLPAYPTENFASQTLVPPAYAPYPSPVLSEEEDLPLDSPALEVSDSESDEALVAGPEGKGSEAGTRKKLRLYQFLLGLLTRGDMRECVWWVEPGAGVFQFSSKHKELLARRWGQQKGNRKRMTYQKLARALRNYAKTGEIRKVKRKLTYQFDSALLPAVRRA
Method in brief: as §1

ELK3 = target: T6, ELK3 (Homo sapiens, UniProt P41970 1-407); settings: protein: recombinant; tags: N-terminal GST; dsDNA, one strand shown
T6 sequence: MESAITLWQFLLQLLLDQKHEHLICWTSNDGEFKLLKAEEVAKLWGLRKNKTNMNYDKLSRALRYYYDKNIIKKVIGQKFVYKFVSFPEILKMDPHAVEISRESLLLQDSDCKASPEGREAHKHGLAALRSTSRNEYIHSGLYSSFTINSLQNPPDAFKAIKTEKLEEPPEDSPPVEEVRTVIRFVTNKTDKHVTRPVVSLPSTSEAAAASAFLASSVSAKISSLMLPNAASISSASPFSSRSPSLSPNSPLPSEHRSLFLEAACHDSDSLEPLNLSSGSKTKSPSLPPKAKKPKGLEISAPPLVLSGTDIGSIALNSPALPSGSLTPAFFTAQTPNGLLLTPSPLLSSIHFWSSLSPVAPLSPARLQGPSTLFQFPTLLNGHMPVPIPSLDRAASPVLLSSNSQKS
Method in brief: as §1

FEV = target: T7, FEV (Homo sapiens, UniProt Q99581 1-238); settings: protein: recombinant; tags: N-terminal GST; dsDNA, one strand shown
T7 sequence: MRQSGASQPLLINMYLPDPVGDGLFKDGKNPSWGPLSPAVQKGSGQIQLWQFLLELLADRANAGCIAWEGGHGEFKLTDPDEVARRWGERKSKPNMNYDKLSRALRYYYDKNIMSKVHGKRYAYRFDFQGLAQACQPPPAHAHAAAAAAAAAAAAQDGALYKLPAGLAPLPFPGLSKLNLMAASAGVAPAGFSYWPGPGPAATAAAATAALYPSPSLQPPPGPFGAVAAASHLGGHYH
Method in brief: as §1

ETV5 = ETV5 (Homo sapiens, UniProt P41161 1-510); settings: protein: recombinant; tags: N-terminal GST; dsDNA, one strand shown
Sequence of ETV5 (P41161 whole entry): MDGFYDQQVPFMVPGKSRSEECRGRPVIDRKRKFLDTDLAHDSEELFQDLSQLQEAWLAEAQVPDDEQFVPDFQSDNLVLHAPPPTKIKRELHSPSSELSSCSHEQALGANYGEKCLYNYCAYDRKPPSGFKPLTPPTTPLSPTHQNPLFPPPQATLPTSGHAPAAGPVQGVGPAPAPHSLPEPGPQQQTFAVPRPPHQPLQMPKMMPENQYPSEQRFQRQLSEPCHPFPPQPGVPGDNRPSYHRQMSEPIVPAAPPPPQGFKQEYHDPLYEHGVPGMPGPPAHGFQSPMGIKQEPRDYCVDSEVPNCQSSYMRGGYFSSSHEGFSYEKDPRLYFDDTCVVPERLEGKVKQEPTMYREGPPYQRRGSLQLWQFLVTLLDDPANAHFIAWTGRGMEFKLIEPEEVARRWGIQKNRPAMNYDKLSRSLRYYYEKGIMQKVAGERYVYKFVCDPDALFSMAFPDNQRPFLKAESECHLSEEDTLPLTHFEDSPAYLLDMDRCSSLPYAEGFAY
Method in brief: as §1

HSF1 = HSF1 (Homo sapiens, UniProt Q00613 1-529); settings: protein: recombinant; tags: N-terminal GST; chain copies: 3; dsDNA, one strand shown
Sequence of HSF1 (Q00613 whole entry): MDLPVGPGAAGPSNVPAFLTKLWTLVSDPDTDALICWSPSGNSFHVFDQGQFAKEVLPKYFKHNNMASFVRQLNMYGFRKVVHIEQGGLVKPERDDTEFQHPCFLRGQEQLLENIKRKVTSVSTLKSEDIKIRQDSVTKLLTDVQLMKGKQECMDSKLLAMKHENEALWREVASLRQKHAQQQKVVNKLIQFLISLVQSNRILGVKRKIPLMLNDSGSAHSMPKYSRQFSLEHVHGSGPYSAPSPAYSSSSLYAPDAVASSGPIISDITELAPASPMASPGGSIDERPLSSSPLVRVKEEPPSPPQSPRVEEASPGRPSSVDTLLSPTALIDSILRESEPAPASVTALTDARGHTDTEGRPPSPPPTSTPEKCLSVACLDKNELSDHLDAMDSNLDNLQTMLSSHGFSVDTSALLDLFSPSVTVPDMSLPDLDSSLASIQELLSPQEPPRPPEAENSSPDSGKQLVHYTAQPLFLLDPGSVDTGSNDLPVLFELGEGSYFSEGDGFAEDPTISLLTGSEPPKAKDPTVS
Method in brief: as §1

SPIC = target: T8, SPIC (Homo sapiens, UniProt Q8N5J4 1-248); settings: protein: recombinant; tags: N-terminal GST; dsDNA, one strand shown
T8 sequence: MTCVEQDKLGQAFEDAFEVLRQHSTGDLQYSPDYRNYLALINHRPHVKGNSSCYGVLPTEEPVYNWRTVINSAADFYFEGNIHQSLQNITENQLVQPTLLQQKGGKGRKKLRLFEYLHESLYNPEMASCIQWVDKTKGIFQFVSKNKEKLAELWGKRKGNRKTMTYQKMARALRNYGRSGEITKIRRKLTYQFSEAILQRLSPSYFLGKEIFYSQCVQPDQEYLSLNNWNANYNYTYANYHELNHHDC
Method in brief: as §1

ELF4 = ELF4 (Homo sapiens, UniProt Q99607 1-663); settings: protein: recombinant; tags: N-terminal GST; dsDNA, one strand shown
Sequence of ELF4 (Q99607 whole entry): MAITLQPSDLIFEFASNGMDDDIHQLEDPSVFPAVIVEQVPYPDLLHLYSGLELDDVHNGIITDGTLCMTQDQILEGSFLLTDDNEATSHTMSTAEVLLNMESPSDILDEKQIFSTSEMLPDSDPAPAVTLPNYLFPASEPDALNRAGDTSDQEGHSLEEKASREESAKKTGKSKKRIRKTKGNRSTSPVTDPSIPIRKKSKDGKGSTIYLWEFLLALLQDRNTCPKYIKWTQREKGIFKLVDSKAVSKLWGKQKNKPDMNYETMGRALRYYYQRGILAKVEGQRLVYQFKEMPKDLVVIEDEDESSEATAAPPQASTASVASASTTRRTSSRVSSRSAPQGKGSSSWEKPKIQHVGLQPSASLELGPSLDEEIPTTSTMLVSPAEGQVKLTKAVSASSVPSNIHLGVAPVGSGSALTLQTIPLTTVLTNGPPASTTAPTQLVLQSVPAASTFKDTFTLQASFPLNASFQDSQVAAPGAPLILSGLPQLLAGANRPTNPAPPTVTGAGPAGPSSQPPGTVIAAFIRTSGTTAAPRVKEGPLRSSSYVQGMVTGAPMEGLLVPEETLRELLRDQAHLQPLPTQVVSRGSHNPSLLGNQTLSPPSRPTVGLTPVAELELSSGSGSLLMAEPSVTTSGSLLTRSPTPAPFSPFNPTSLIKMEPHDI
Method in brief: as §1

ELK4 = target: T9, ELK4 (Homo sapiens, UniProt P28324-2 1-405); settings: protein: recombinant; tags: N-terminal GST; dsDNA, one strand shown
T9 sequence: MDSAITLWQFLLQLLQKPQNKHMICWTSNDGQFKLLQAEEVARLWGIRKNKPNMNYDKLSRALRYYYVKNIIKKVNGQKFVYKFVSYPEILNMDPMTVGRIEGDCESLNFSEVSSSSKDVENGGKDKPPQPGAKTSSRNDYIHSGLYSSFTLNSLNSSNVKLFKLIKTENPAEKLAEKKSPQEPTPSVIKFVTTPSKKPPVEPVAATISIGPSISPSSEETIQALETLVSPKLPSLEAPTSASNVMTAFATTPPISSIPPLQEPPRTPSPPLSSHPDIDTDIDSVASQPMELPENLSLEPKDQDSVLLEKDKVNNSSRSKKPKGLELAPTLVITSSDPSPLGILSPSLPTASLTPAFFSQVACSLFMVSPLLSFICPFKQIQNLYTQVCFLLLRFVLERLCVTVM
Method in brief: as §1

ETV2 = target: T10, ETV2 (Homo sapiens, UniProt O00321 1-342); settings: protein: recombinant; tags: N-terminal GST; dsDNA, one strand shown
T10 sequence: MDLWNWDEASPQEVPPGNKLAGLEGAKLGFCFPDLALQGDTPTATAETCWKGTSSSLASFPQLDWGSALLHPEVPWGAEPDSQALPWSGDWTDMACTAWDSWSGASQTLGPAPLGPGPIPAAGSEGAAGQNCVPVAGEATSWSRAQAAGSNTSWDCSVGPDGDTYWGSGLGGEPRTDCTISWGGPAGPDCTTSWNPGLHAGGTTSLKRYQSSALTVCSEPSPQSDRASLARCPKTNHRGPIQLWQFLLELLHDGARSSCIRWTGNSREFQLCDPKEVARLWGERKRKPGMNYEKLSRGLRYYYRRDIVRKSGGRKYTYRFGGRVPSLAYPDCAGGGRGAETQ
Method in brief: as §1

ELF3 = target: T11, ELF3 (Homo sapiens, UniProt P78545 1-371); settings: protein: recombinant; tags: N-terminal GST; dsDNA, one strand shown
T11 sequence: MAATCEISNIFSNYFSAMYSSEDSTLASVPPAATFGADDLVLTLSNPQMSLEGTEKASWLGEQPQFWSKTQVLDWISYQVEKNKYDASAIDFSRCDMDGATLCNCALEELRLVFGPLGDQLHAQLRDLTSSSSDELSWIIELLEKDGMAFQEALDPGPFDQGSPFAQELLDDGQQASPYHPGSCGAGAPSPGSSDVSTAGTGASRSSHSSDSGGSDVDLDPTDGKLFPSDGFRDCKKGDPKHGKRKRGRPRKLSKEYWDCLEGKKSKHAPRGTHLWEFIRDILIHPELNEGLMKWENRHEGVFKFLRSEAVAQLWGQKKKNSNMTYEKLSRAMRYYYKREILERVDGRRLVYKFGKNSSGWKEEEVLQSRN
Method in brief: as §1

CRX = CRX (Homo sapiens, UniProt O43186 1-299); settings: protein: recombinant; tags: N-terminal GST; dsDNA, one strand shown
Sequence of CRX (O43186 whole entry): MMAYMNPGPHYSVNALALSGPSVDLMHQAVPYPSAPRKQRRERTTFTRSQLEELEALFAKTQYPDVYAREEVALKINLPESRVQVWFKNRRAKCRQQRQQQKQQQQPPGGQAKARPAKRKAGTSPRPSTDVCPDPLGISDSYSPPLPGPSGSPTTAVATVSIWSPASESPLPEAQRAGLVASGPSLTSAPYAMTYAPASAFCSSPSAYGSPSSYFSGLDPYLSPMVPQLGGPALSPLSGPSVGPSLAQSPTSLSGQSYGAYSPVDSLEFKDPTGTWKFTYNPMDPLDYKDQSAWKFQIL
Method in brief: as §1

ETV1 = ETV1 (Homo sapiens, UniProt P50549 1-477); settings: protein: recombinant; tags: N-terminal GST; dsDNA, one strand shown
Sequence of ETV1 (P50549 whole entry): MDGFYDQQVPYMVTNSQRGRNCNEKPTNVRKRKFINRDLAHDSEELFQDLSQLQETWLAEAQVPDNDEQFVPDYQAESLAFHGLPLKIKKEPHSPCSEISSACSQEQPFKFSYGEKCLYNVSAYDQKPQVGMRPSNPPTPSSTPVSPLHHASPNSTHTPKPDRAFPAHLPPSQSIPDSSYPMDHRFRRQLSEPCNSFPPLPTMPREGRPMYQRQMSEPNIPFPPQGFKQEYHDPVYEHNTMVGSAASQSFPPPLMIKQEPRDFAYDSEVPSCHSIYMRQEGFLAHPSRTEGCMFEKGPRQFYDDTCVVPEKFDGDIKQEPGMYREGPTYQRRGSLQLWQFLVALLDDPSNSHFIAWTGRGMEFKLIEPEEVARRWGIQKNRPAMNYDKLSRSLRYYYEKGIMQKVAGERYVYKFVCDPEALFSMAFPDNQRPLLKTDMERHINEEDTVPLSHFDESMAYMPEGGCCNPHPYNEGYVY
Method in brief: as §1

TCTTGA
binding signal (FLI1): 1.33 fold enrichment (6-mer frequency, TF over GST control) | binding signal (ELK1): 1.31 fold enrichment (6-mer frequency, TF over GST control) | binding signal (GABPA): 1.33 fold enrichment (6-mer frequency, TF over GST control) | binding signal (ERG): 1.24 fold enrichment (6-mer frequency, TF over GST control) | binding signal (ELF1): 1.3 fold enrichment (6-mer frequency, TF over GST control) | binding signal (EHF): 1.35 fold enrichment (6-mer frequency, TF over GST control) | binding signal (SPI1): 1.25 fold enrichment (6-mer frequency, TF over GST control) | binding signal (SPIB): 1.27 fold enrichment (6-mer frequency, TF over GST control) | binding signal (ELK3): 1.29 fold enrichment (6-mer frequency, TF over GST control) | binding signal (FEV): 1.3 fold enrichment (6-mer frequency, TF over GST control) | binding signal (ETV5): 1.14 fold enrichment (6-mer frequency, TF over GST control) | binding signal (HSF1): 1.61 fold enrichment (6-mer frequency, TF over GST control) | binding signal (SPIC): 1.21 fold enrichment (6-mer frequency, TF over GST control) | binding signal (ELF4): 1.33 fold enrichment (6-mer frequency, TF over GST control) | binding signal (ELK4): 1.4 fold enrichment (6-mer frequency, TF over GST control) | binding signal (ETV2): 1.2 fold enrichment (6-mer frequency, TF over GST control) | binding signal (ELF3): 1.19 fold enrichment (6-mer frequency, TF over GST control) | binding signal (CRX): 1.44 fold enrichment (6-mer frequency, TF over GST control) | binding signal (ETV1): 1.17 fold enrichment (6-mer frequency, TF over GST control)
